Calb FLC: C. albicans growth inhibition with fluconazole, primary screen, CaCi-2 strain, Alamar Blue fluorescence; C. albicans CaCi-2 (fluconazole-resistant clinical isolate) + fluconazole, 48 h; growth inhibition, % (no concentration beside the values); actives 0.57% (n = 300,000); AID 1979, 2009;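 active = growth inhibition above about 58% in most replicates, limit read from the data, passing the limit was not always enough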;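 note: all wells also contain fluconazole at 8 µg/ml as a sub-toxic cotreatment; 0% = median of DMSO wells and 100% = median of geldanamycin control wells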
KCC2 mod: KCC2 cotransporter modulators, thallium flux, primary screen, cell-based, HEK293 KCC2, FluoZin-2 fluorescence, MLSMR; B-score of Tl+ flux slope (higher = more flux/activation; lower = inhibition) at 10 µM; AID 1456, 2008; KCC2 cells, thallium flux FluoZin-2 fluorescence; Solute carrier family 12 member 5 (Homo sapiens), Q9H2X9; actives 2.2% (n = 190,000);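 active = thallium flux slope and its plate-corrected score both differing from the plate sample mean at a set confidence after two filtering rounds, in either direction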;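 note: slope of fluorescence scaled to starting intensity during 10 to 20 s after thallium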
Efflux pump mplx: inhibitors of Candida efflux pumps in yeast, primary screen, S. cerevisiae, Nile Red, multiplex. S. cerevisiae Candida pump triplex. inhibition, % at 10 µM. actives 0.44% (n = 330,000). AID 485275, 2010;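 active = plate passing quality check with inhibition over a set limit, or well fluorescence over plate mean plus 4 SD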;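 note: Nile Red retained in pooled yeast measured as flow cytometry median fluorescence; 0% = buffer negative control and 100% = Enniatin B positive control; higher means more Nile Red kept so more efflux inhibition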
Cardio protect: cardioprotection against H2O2-induced cell death, primary screen, uHTS, H9c2 cells, ATPLite luminescence. H9c2 cardiomyocytes, H2O2 injury protection, 2 h. protection from H2O2 cell death, % at 20 µM. actives 0.63% (n = 360,000). AID 588492, 2011;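 active = compounds giving at least 50% protection of heart cells from peroxide-induced death in the single-dose screen, raw or plate-pattern-corrected value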;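 note: 0% = DMSO wells with peroxide and 100% = DMSO wells without peroxide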
PHOSPHO1 block: PubChem AID 1565 | inhibition, % at 13.3 µM | actives 1.1% (n = 290,000) | recombinant PHOSPHO1, absorbance phosphatase assay | Phosphoethanolamine/phosphocholine phosphatase (Homo sapiens), Q8TCT1; in the data active = inhibition above about 60%
Cmpd fluor yeast: compound fluorescence in yeast efflux pump counter-screen; shares compounds with Efflux pump mplx; S. cerevisiae AD/pABC3, flow cytometry; fluorescence ratio to DMSO, % at 10 µM; actives 4% (n = 1,700); AID 588517;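 active = fluorescence ratio to DMSO above its plate's cutoff, the plate mean ratio plus 5 SD, cut at about 210% in these data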;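 note: unstained yeast with no Nile Red so the signal is compound autofluorescence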
Mdr1 pump inh: inhibitors of Candida albicans Mdr1 efflux, confirmation, flow cytometry, singleplex, Cherry Pick1 set; shares compounds with Efflux pump mplx; S. cerevisiae AD/CaMDR1, Nile Red efflux; inhibition, % at 10 µM; actives 1% (n = 1,700); AID 588518, 2011; in the data active = inhibition above about 26%;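 note: 0% = DMSO vehicle and 100% = reference inhibitor; higher means more Nile Red retained so more efflux inhibition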
CaCdr2 efflux inh: inhibitors of Candida albicans Cdr2 efflux pump, confirmation, S. cerevisiae AD/CaCDR2, flow cytometry, cherry pick 1, singleplex; Nile Red retention ratio vs DMSO, % at 10 µM; Nile Red retention; shares compounds with Efflux pump mplx; actives 4% (n = 1,700); AID 588520, 2011; in the data active = Nile Red retention ratio vs DMSO above about 190%;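 note: higher ratio means more blocking of Cdr2 efflux of the dye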
Cdr1 pump inh: inhibitors of Candida albicans Cdr1 efflux pump, confirmation, S. cerevisiae AD/CaCDR1, flow cytometry, cherry pick 1, singleplex. Nile Red efflux. actives 1% (n = 1,700). shares compounds with Efflux pump mplx. inhibition, % at 10 µM;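 active = inhibition above the screen-wide mean plus twice its standard deviation, cut at about 32% in these data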
An asterisk follows results filed as active; ? = inconclusive; nt = no result shown; + = active, no number. Only some compounds are listed: those with a hit (about 3.3% of all), similar ones and a draw of the others.

SMILES	Calb FLC	KCC2 mod	Efflux pump mplx	Cardio protect	PHOSPHO1 block	Cmpd fluor yeast	Mdr1 pump inh	CaCdr2 efflux inh	Cdr1 pump inh
Cc1ccc(C)c(NC(=O)CN(C)C(=O)Cn2c(=O)oc3ccccc32)c1	-3	nt	0	1	nt	nt	nt	nt	nt
Cc1cc(N/N=C/c2c[nH]c3ccccc23)c2ccccc2n1	20	nt	0	3	29	nt	nt	nt	nt
CCSc1cc(N2CCOCC2)nc(-c2ccc(Cl)cc2)n1	-14	-0.22	0	-8	-7	103	0	96	0
S=C(Nc1ccc(Cl)cc1Cl)N1CCCCC1	-6	0.064	16*	1	15	98	0	112	0
C=C1C(=O)OC2C=C(CO)C3OC3C3OC3(C)CC(OC(=O)/C(=C/C)COC(C)=O)C12 (centres undefined)	nt	nt	nt	-16	nt	nt	nt	nt	nt
Cc1cc2ccccc2n1CCNC(=O)c1ccccc1	-4	-0.0023	0	13	22	nt	nt	nt	nt
CC(=O)Nc1cccc(NC(=O)C(=O)NCC(c2ccco2)N2CCc3ccccc32)c1 (centres undefined)	3	nt	0	-6	nt	nt	nt	nt	nt
CC(=O)Nc1sc2c(c1C#N)CCCC2	-7	-0.16	0	-2	-2	nt	nt	nt	nt
CC1CCCC(C)N1C(=O)c1ccc(S(=O)(=O)NCc2ccco2)cc1 (centres undefined)	0	nt	0	-10	23	nt	nt	nt	nt
Cc1ccc(C(=O)OCC(=O)NCCN2C(=O)CSC2=O)cc1	0	0.5	0	0	1	101	0	102	0
O=C(C[n+]1cc(-c2ccccc2)n2c1CCCCC2)c1ccc(Cl)cc1	?	-0.48	0	-6	-8	nt	nt	nt	nt
Cc1ccc2nc(SCC(=O)N3CCN(C(=O)c4ccco4)CC3)[nH]c2c1	21	-0.075	-4	0	-14	nt	nt	nt	nt
Cn1c(=O)c(=O)n(C)c2cc(S(=O)(=O)N3CCc4ccccc43)ccc21	1	nt	0.8*	-5	15	238	0	96	0
O=S(=O)(NCCc1cn2ccccc2n1)c1ccc(F)c(C(F)(F)F)c1	-6	-0.41	0.5*	0	-3	102	0	116	0
CC(=O)Nc1ccc(NC(=O)C(C)N2CCN(S(=O)(=O)c3ccc(C)cc3)CC2)cc1 (centres undefined)	-5	0.03	0	4	-2	nt	nt	nt	nt
O=C(CCCOc1ccccc1)Nc1ccccc1C(F)(F)F	-7	-1.1	10*	4	-3	100	0	105	0
CC(C)(C)c1cc(-c2csc(Nc3ccccc3)[n+]2Cc2ccc(C(=O)O)cc2)cc(C(C)(C)C)c1O	?	-1.8	0	-8	-21	nt	nt	nt	nt
COc1ncnc2c1ncn2CCCN[C@H](C)c1cccc2ccccc12	nt	nt	nt	19	nt	nt	nt	nt	nt
CC(C)(C)c1ccc(-n2ncc3c2CCCC3NC(=O)c2cnccn2)cc1 (centres undefined)	-2	nt	0.5*	-10	24	107	0	98	0
COc1ccc(C2N=C(Nc3ccc(C)cc3)Nc3nc(C)cc(=O)n32)cc1 (centres undefined)	110*	0.72	0.4*	3	1	99	0	97	0
CC(=O)Nc1sc2c(c1C(c1ccc(Cl)cc1)N1CCOCC1)CCCC2 (centres undefined)	-13	-0.21	1.5*	7	0	106	0	112	0
O=C(/C=C/[C@H]1O[C@@H](n2ccc(=O)[nH]c2=O)[C@H](O)[C@@H]1O)NCCc1c[nH]c2ccccc12	nt	nt	nt	-3	nt	nt	nt	nt	nt
COc1ccc(Cc2nc3ccccc3n2CC(=O)N/N=C/c2ccc(O)cc2)cc1OC	4	0.3	0	11	-2	nt	nt	nt	nt
COc1ccc(CCNC(=O)C(C)Sc2ccc(C)cc2)cc1OC (centres undefined)	16	-0.12	0	0	-2	nt	nt	nt	nt
COc1ccccc1CN1CC(C(=O)NC2(c3ccccc3)CC2)CCC1=O (centres undefined)	-6	nt	0	3	26	nt	nt	nt	nt
SMILES	Calb FLC	KCC2 mod	Efflux pump mplx	Cardio protect	PHOSPHO1 block	Cmpd fluor yeast	Mdr1 pump inh	CaCdr2 efflux inh	Cdr1 pump inh
O=C(COC(=O)c1ccccn1)c1ccc(Br)cc1	-7	0.24	1.3*	3	-12	100	0	91	0
C/C(=N\NC(=O)CC1(C)OCCO1)c1cccs1	-10	0.56	6.5*	-3	-18	100	0	100	0
Cc1cc(OCc2cc(C(=O)N(C)Cc3ccccn3)no2)cc(C)c1Cl	-4	nt	1	-9	51	90	0	100	0
Cc1ccc([N+](=O)[O-])cc1S(=O)(=O)Nc1cccc(-c2ccc(N3CCCC3)nn2)c1	17	nt	0.4*	-2	nt	100	0	89	0
COc1cc(/C=C/c2nc3ccccc3s2)cc(OC)c1O	11	-0.55	0.8*	5	28	81	0	85	0
O=C(O)c1cccc(Nc2ccncc2[N+](=O)[O-])c1	2	nt	1.2*	6	33	95	0	112	0
COc1ccc(-n2cc(-c3ccccc3)c3c(NN4CCOCC4)ncnc32)cc1	35	-0.2	2.5*	21	-10	109	0	106	0
C=C(C)C(O)CC/C(C)=C/Cc1c(O)ccc(C(=O)/C=C/c2ccc(O)cc2)c1O (centres undefined)	nt	nt	0	-6	nt	nt	nt	nt	nt
COc1cc(C(=O)NCC(c2ccc(F)cc2)N2CCOCC2)ccc1OCc1ccccc1Cl (centres undefined)	3	nt	0	-4	nt	nt	nt	nt	nt
CSc1nsc(SC)c1C(=O)Nc1ccc(C(C)(C)C)cc1	9	0.39	0	-6	13	nt	nt	nt	nt
COc1ccc(/C=C2\SC(=S)N(CCCC(=O)Nc3cccc(C(=O)O)c3)C2=O)cc1OC	6	nt	7.2*	0	20	97	0	102	0
Cc1ccc(C2=NNC(C(O)C(O)C(O)C(C)O)S2)cc1 (centres undefined)	-7	0.081	0	-10	7	nt	nt	nt	nt
